How the values were obtained:
[1] = biological target: Serine/threonine-protein kinase MRCK alpha (Homo sapiens) (UniProt Q5VT25); details: at 0.1 µM
[2] = biological target: Serine/threonine-protein kinase MRCK alpha (Homo sapiens) (UniProt Q5VT25); details: at 1 µM
[3] = biological target: Serine/threonine-protein kinase MRCK beta (Homo sapiens) (UniProt Q9Y5S2); details: at 0.1 µM
[4] = biological target: Serine/threonine-protein kinase MRCK beta (Homo sapiens) (UniProt Q9Y5S2); details: at 1 µM
[5] = biological target: Ribosomal protein S6 kinase alpha-5 (Homo sapiens) (UniProt O75582); details: at 0.1 µM
[6] = biological target: Ribosomal protein S6 kinase alpha-5 (Homo sapiens) (UniProt O75582); details: at 1 µM
[7] = biological target: Ribosomal protein S6 kinase alpha-4 (Homo sapiens) (UniProt O75676); details: at 0.1 µM
[8] = biological target: Ribosomal protein S6 kinase alpha-4 (Homo sapiens) (UniProt O75676); details: at 1 µM
[9] = biological target: Ribosomal protein S6 kinase beta-1 (Homo sapiens) (UniProt P23443); details: at 0.1 µM
[10] = biological target: Ribosomal protein S6 kinase beta-1 (Homo sapiens) (UniProt P23443); details: at 1 µM
[11] = biological target: T1, 3-phosphoinositide-dependent protein kinase 1 (Homo sapiens) (UniProt O15530); details: at 0.1 µM;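 also: values are mean inhibition of PDK1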
T1 sequence (whole entry): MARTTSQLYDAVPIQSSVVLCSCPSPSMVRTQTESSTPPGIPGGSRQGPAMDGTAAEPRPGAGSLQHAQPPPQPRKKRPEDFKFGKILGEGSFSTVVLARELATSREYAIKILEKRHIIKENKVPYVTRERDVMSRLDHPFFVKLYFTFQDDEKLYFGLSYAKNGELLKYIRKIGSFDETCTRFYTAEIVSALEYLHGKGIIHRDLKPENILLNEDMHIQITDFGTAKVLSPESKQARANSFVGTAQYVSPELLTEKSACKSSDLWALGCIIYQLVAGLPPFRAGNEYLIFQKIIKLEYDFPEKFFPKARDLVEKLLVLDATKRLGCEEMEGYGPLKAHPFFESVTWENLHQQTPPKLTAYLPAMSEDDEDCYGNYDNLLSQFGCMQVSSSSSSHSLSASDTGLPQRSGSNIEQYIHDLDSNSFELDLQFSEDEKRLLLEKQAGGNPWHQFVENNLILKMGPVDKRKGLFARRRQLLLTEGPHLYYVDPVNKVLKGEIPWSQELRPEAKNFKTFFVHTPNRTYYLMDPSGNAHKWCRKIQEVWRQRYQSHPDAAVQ

[12] = biological target: cAMP-dependent protein kinase catalytic subunit alpha (Homo sapiens) (UniProt P17612); details: at 0.1 µM
[13] = biological target: cAMP-dependent protein kinase catalytic subunit alpha (Homo sapiens) (UniProt P17612); details: at 1 µM
[14] = biological target: Protein kinase C alpha type (Homo sapiens) (UniProt P17252); details: at 0.1 µM
[15] = biological target: Protein kinase C alpha type (Homo sapiens) (UniProt P17252); details: at 1 µM
[16] = biological target: Protein kinase C beta type (Homo sapiens) (UniProt P05771); details: at 0.1 µM
[17] = biological target: Protein kinase C beta type (Homo sapiens) (UniProt P05771); details: at 1 µM
[18] = biological target: Protein kinase C eta type (Homo sapiens) (UniProt P24723); details: at 0.1 µM
[19] = biological target: Protein kinase C eta type (Homo sapiens) (UniProt P24723); details: at 1 µM
[20] = biological target: Protein kinase C gamma type (Homo sapiens) (UniProt P05129); details: at 0.1 µM;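 also: values are mean percent inhibition of PKC gamma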

Sequence of Protein kinase C eta type (Homo sapiens) (P24723 whole entry): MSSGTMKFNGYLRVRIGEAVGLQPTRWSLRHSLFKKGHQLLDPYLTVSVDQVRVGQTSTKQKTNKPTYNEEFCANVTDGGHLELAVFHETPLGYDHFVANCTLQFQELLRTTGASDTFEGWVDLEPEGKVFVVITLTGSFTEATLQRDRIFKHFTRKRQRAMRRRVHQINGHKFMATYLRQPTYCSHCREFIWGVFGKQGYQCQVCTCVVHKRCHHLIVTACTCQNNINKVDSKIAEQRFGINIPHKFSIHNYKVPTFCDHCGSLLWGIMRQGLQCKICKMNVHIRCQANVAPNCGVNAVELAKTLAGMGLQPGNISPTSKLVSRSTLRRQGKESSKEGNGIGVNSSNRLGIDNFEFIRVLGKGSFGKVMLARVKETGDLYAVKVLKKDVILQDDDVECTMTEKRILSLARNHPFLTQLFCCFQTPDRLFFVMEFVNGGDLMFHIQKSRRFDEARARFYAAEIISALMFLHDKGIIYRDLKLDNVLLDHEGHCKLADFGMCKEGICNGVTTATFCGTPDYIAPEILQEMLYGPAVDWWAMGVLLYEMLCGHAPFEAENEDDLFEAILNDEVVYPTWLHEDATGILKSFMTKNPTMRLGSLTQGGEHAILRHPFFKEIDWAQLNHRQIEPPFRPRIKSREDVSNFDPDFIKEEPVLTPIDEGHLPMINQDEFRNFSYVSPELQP
Sequence of Serine/threonine-protein kinase MRCK alpha (Homo sapiens) (Q5VT25 whole entry): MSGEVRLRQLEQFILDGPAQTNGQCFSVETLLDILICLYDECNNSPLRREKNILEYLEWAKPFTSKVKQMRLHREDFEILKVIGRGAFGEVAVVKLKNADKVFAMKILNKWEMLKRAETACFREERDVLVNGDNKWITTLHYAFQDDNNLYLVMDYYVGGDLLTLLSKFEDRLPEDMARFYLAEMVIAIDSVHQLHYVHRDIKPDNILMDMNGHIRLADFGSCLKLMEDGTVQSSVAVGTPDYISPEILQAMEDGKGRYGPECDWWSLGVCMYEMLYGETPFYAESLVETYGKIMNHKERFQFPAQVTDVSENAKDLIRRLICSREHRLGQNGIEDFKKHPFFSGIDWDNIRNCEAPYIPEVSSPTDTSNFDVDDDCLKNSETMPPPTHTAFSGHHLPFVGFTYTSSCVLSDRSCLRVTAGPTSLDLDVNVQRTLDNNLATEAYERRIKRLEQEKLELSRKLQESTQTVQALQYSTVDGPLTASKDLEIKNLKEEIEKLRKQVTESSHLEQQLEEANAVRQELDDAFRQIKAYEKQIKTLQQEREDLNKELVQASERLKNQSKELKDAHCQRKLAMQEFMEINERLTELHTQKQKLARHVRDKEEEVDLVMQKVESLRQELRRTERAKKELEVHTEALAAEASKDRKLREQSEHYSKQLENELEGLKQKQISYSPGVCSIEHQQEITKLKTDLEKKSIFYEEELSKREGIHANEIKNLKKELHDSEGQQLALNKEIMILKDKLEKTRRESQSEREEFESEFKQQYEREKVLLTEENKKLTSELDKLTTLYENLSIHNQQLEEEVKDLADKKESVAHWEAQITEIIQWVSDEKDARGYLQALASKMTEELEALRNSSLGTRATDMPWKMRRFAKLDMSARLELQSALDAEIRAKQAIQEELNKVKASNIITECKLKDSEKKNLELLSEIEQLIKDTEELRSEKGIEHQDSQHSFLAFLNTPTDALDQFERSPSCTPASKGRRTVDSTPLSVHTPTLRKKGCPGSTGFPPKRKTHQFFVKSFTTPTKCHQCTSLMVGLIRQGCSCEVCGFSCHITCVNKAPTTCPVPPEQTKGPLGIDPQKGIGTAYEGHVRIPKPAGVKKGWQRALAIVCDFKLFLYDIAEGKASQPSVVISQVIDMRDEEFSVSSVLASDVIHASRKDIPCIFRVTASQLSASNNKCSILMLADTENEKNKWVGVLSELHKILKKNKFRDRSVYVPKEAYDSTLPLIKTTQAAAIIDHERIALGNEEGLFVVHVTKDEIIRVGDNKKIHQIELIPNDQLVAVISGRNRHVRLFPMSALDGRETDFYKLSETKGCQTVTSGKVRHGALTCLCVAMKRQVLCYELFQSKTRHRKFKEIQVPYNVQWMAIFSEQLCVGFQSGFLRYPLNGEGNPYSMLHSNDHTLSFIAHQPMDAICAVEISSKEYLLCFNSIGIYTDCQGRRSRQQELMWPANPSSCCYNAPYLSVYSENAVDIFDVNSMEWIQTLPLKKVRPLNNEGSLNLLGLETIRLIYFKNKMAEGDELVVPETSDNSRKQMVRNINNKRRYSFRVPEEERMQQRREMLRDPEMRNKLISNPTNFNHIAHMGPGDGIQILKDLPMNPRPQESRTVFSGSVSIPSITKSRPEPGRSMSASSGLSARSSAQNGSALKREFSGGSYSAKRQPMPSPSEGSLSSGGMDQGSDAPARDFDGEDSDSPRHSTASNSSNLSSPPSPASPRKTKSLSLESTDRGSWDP
Sequence of Serine/threonine-protein kinase MRCK beta (Homo sapiens) (Q9Y5S2 whole entry): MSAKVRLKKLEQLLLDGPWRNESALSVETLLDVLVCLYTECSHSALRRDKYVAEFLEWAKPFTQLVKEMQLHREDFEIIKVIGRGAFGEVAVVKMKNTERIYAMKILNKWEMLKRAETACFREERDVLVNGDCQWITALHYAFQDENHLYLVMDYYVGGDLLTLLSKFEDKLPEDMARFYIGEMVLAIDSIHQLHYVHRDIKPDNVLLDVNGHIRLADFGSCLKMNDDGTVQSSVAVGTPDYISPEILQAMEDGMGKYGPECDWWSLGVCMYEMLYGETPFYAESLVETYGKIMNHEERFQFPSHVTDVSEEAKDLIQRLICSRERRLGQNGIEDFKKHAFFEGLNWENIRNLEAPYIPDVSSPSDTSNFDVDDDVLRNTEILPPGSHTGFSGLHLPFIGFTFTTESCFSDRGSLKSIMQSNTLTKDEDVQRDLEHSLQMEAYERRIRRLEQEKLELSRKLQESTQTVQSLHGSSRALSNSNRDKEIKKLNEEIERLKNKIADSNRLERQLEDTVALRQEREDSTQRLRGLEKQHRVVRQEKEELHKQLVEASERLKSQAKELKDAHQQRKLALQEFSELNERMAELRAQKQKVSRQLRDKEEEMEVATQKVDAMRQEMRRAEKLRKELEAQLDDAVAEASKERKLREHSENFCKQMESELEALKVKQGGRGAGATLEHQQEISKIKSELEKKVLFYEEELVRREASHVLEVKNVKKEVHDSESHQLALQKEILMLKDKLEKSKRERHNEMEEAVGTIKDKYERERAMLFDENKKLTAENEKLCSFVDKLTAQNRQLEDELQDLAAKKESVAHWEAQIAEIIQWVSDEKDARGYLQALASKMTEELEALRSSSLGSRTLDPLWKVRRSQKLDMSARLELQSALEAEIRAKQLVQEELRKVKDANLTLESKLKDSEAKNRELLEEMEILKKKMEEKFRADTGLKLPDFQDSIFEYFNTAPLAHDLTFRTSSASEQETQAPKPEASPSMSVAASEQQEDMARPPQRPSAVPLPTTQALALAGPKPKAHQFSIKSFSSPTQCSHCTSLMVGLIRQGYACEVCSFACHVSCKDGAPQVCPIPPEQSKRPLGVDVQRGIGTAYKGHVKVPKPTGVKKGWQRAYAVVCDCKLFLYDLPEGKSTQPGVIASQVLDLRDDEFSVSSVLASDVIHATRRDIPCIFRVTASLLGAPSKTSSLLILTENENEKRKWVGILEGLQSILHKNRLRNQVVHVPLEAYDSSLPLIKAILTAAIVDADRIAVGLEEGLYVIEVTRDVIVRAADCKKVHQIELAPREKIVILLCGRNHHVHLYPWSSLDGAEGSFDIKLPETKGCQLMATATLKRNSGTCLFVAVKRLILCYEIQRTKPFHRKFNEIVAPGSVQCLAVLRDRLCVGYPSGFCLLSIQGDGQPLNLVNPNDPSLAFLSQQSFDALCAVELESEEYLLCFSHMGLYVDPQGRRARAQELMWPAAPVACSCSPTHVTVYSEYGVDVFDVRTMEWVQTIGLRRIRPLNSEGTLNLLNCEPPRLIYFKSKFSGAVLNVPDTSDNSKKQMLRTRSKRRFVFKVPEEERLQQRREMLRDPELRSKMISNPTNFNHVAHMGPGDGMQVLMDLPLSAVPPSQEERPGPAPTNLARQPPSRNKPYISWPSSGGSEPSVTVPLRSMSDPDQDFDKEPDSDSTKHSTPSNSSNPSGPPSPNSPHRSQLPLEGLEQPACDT
Sequence of Ribosomal protein S6 kinase beta-1 (Homo sapiens) (P23443 whole entry, looked up): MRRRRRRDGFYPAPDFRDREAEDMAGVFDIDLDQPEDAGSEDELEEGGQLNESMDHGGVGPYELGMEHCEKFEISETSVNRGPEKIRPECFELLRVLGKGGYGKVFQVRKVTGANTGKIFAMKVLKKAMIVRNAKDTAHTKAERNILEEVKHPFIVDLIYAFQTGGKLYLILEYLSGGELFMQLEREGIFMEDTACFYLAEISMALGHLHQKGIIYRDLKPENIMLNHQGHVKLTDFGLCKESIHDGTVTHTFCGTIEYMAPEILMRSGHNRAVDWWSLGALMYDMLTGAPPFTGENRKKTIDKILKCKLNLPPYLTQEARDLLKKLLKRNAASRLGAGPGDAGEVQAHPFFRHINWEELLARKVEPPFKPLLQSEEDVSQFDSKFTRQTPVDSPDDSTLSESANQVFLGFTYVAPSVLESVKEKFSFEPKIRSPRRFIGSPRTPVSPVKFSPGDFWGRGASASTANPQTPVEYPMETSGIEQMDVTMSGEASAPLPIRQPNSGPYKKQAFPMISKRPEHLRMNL

Compound | inhibition [1] [%] | inhibition [2] [%] | inhibition [3] [%] | inhibition [4] [%] | inhibition [5] [%] | inhibition [6] [%] | inhibition [7] [%] | inhibition [8] [%] | inhibition [9] [%] | inhibition [10] [%] | inhibition [11] [%] | inhibition [12] [%] | inhibition [13] [%] | inhibition [14] [%] | inhibition [15] [%] | inhibition [16] [%] | inhibition [17] [%] | inhibition [18] [%] | inhibition [19] [%] | inhibition [20] [%]
CCc1ccc(Oc2nccc(-c3c(-c4ccc(F)cc4)ncn3C3CCNCC3)n2)cc1 | 10 | 12 | 0.41 | 4.65 | 2.63 | 4.23 | 3.19 | 5.69 | 1.57 | 5.93 | 1.58 | 25.9 | 75 | 0.98 | 7.86 | 3.94 | 14.9 | 7.26 | 5.32 | -0.16
Fc1ccc(-c2ncn(C3CCNCC3)c2-c2ccnc(Oc3ccc(Oc4ccccc4)cc3)n2)cc1 | 5.81 | 7.37 | -0.26 | 1.5 | 10.2 | 11.9 | 2.53 | 5.09 | 2.41 | 4.57 | 0.03 | 4.74 | 24.9 | 1.36 | 4.49 | 1.48 | 11.2 | 1.53 | 5.81 | 2.37
CN1CCN(CCCNc2nc3ccc(Oc4ccc(NC(=O)Nc5cc(C(F)(F)F)ccc5F)cc4)cc3[nH]2)CC1 | 1.76 | -0.74 | 2.45 | 2.84 | 1.13 | -0.08 | 1.93 | 2.99 | 1.14 | 4.19 | 2.91 | -1.46 | -0.98 | -2.39 | -1.52 | 2.13 | 1.42 | 1.27 | 1.68 | 1.25
Nc1nccc(-c2c(-c3ccc(F)cc3)ncn2C2CCC(O)CC2)n1 (stereo not given) | -0.25 | -0.81 | 0.88 | 0.56 | -1.03 | -0.24 | -1.62 | -0.73 | -1.59 | -1.84 | 0.39 | 4.16 | 48.4 | 0.74 | 10.2 | 3.05 | 20.3 | -3.17 | -1.04 | -3.99
C[C@@H](Oc1cc(-n2cnc3ccc(OC4CCN(C)CC4)cc32)sc1C(N)=O)c1ccccc1Cl | 0.03 | 5.65 | 0.19 | 2.98 | 2.31 | 1.66 | 2.84 | 5.67 | 1.64 | 5.01 | 0.63 | -1.89 | -4.19 | -3.4 | 0.64 | 0.95 | 3.55 | 2.46 | 4.62 | 0.71
O=C1Nc2ccc(I)cc2C1=Cc1cc(Br)c(O)c(Br)c1 | 6.44 | 3.97 | -0.53 | 1.27 | 1.69 | 1.77 | 2.87 | 4.68 | 2.06 | 4.52 | 1.34 | 2.28 | 2.5 | 0.27 | 0.59 | 0.25 | 1.41 | 5.57 | 2.17 | 2.32
C#Cc1cccc(Nc2ncnc3ccc(OCCCCNCCS(C)(=O)=O)cc23)c1 | -0.05 | 7.35 | 0.55 | 1.44 | 2.74 | 1.8 | 3.12 | 3.4 | 2.59 | 3.29 | 1.83 | -0.23 | -0.04 | -2.51 | 0.29 | 1.6 | 4.77 | 0.97 | 4.94 | 3.27
FC(F)(F)c1cccc(Nc2nccc(-c3cnn4nc(-c5ccccc5)ccc34)n2)c1 | -4.69 | -0.12 | 0.14 | 0.03 | 1.36 | 0.17 | 1.71 | 0.86 | 1.59 | 0.67 | -0.51 | 1.63 | 0.52 | -0.27 | 0.87 | -0.86 | 2.15 | 2.08 | 3.01 | 2.43
Cc1ccc(NC(=O)c2ccoc2)cc1-c1ccc(C(=O)NCC2CC2)cc1 | -2.51 | -2.81 | -0.56 | -1.77 | 0.76 | -1.39 | 1.78 | -0.44 | -0.57 | -1.48 | 0.18 | 2.1 | 2.23 | -0.03 | 0.82 | 1.84 | 1.76 | 4.75 | 3.88 | -1.55
COc1cc(Nc2ncc(-c3ccccc3)o2)cc(OC)c1OC | 2.53 | 3.73 | 0.08 | 0.86 | 0.23 | 0.82 | -1.71 | 0.02 | -0.45 | 3.55 | -0.87 | -0.33 | -0.26 | -0.31 | 1.1 | -1.34 | 2.43 | -0.81 | -4.38 | -1
COc1cc2ncn(-c3cc(OCc4cccs4)c(C(N)=O)s3)c2cc1OC | 2.82 | 7.52 | 1.67 | 1.38 | 2.22 | 5.4 | 4.25 | 8 | 1.35 | 3.91 | 3.07 | -0.85 | -2.23 | -2.88 | -2.59 | 5.39 | 8.77 | 4.49 | 4.09 | 4.75
CS(=O)(=O)CCNCc1ccc(-c2ccc3ncnc(Nc4ccc(OCc5ccccc5)c(Br)c4)c3c2)o1 | -6.6 | -3.23 | -0.18 | -0.76 | 1.16 | -1.75 | 2.02 | 0.82 | 0.95 | 0.5 | 2.06 | -1.58 | -1.94 | -3.83 | -2.95 | 0.95 | -0.59 | 5.37 | 5.42 | 0.5
COc1ccc2cc(-c3c(-c4ccncc4)nc(-c4ccc([S+](C)[O-])cc4C)n3C)ccc2c1 (stereo not given) | -1.8 | 1.91 | 0.22 | 1.15 | -7.06 | -6.22 | -0.04 | -0.04 | 0.21 | 0.05 | 0.48 | 2.01 | 21.8 | 0.33 | 1.35 | 2.04 | 13 | 0.16 | 0.69 | -0.82
O=C(NCC1CC1)c1ccc(-c2cccc(C(=O)NC3CC3)c2)cc1 | 0.69 | -1.55 | 1.52 | 1.09 | 2.45 | 2.84 | 0.7 | 3.88 | 1.49 | 1.03 | 0.6 | 0.93 | 0.36 | 1.02 | 0.96 | -0.06 | -2 | 3.93 | -1.4 | 4.6
Fc1ccc(-c2ncn(C3CCNCC3)c2-c2ccnc(Oc3ccc4c(c3)OCO4)n2)cc1 | -2.57 | 9.23 | 0.96 | 2.94 | -2.64 | -3.44 | 3.63 | 4.53 | 2.58 | 5.14 | -1.49 | 6.76 | 37.9 | 1.59 | 3.68 | 1.12 | 8.79 | 7.87 | 4.75 | 0.91
CCN(CC)Cc1ccc(Nc2nccc(-c3cnn4ncccc34)n2)cc1 | 2.38 | 4.32 | 0.71 | 4.53 | 0.66 | 2.51 | 2.43 | 7.32 | 1.81 | 7.85 | 0.96 | -0.94 | 4.26 | 0.47 | 17.8 | 0.22 | -5.55 | 5.27 | 7.25 | 0.4
COc1cc2ncn(-c3cc(OCCc4ccccc4)c(C(N)=O)s3)c2cc1OC | 1.17 | 2.94 | 1.02 | 1.01 | 1.83 | 0.4 | 0.49 | 0.9 | 1.13 | 0.05 | 1.29 | 1.37 | -1.08 | 0.95 | 1.14 | 0.05 | -0.8 | -1.3 | 0.58 | 1.89
COc1ccc(-c2ccc3c(NC(=O)C4CC4)n[nH]c3n2)cc1 | 0.51 | 3.19 | -0.1 | 0.25 | 1.32 | 2.82 | 2.27 | 2.9 | 0.22 | 0.21 | -1.04 | 1.31 | 1.22 | -0.95 | -0.98 | -0.58 | 1.54 | 1.15 | 1.68 | 0.57
COc1cc(Nc2ncc3c(C)nc(-c4cccc(Oc5ccccc5)c4)n3n2)cc(OC)c1OC | 0.02 | -0.11 | 0.97 | 1.86 | 8.17 | 7.74 | 0.96 | 2.98 | 1.98 | 3.01 | 3.74 | 0.88 | -0.04 | 0.01 | 0.77 | -0.46 | -0.16 | 4.9 | -1.37 | 0.97
c1ccc(Oc2ccc(Nc3ncc(-c4ccccc4)o3)cc2)cc1 | -0.31 | 1.06 | 0.44 | 3.62 | 0.98 | 3.6 | 1.31 | 3.78 | 0.11 | -0.31 | 3.8 | 1.26 | 5.43 | 1.03 | 1.47 | 1.14 | 0.76 | -1.38 | -0.47 | 1.13
COc1cccc(/C=N/Nc2ncnc3c2cnn3-c2cccc(OC)c2)c1 | 1.64 | -0.23 | -0.8 | 0.84 | 2.19 | -0.07 | 2.48 | 2.78 | 1.49 | 2.2 | 1.13 | 1.27 | 1.21 | 0.12 | 0.85 | -0.96 | 0.85 | 5.46 | 4.14 | 3.43
Cc1nnc(-c2ccc(C)c(-c3ccc(C(=O)NCc4ccc(Cl)cc4)cc3)c2)o1 | 0.16 | 1.24 | 0.69 | -0.22 | 1.45 | 1.55 | 3.07 | 3.61 | 1.21 | 2.04 | 1.14 | -1.01 | 0.62 | -3.05 | -1.62 | 0.85 | 0.84 | 6.52 | 7.5 | 2.61

Source: ChEMBL document CHEMBL1961873, “Compounds: GSK PKIS; Assays: Nanosyn kinase panel” (2012)
